# Assay outcomes deposited in PubChem by National Center for Advancing Translational Sciences (NCATS).
# TrxR1 substrate: qHTS Assay for Substrates of Mammalian Selenoprotein Thioredoxin Reductase 1 (TrxR1): qHTS; 390,000 compounds, 0.01% hits; Thioredoxin reductase 1, cytoplasmic (Rattus norvegicus), O89049; purified TrxR1 substrate turnover, NADPH consumption readout; Potency, µM (doses to about 114 µM), for inactives: top-dose activity change, negative = substrate turnover; note: potency is the fitted concentration of half-maximal effect; % is set by controls: 0 for no effect and ±100 for the full control effect; nearly all actives have a fitted effect of over 50% in size
# Target sequence (O89049 whole entry, looked up): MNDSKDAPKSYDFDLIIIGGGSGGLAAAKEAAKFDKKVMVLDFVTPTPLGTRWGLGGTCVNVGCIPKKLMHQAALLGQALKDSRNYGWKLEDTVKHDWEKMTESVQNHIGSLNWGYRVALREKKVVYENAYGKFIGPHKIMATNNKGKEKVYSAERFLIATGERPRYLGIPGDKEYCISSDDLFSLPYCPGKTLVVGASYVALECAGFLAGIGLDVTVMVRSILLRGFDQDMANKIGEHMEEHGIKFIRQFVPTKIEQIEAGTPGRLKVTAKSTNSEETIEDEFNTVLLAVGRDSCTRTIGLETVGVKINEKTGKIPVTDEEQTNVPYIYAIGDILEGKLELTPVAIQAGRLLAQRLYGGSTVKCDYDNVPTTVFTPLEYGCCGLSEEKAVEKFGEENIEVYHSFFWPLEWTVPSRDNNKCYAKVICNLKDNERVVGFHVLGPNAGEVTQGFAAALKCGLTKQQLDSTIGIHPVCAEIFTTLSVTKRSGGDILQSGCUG
#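 Rat TrxR1, dispensed at 90 nM, was prereduced with 400 uM NADPH (final) for 5 min at ~22 deg C, then incubated with compound 15 min before 400 uM selenite. A first-read NADPH fluorescence drop versus no-compound background flagged substrates.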
# Anesthetic bind: qHTS Assay for Identification of Novel General Anesthetics | apoferritin/1-aminoanthracene competitive binding, fluorescence | Potency, µM (highest dose often 77.5 µM), for inactives: at the highest dose activity change, negative = displacement, hits mostly inhibitors | 350,000 compounds, 0.074% hits; note: potency is the fitted concentration of half-maximal effect; % is set by controls: 0 for no effect and ±100 for the full control effect; nearly all actives have a fitted effect of over 20% in size
# Target sequence (P02791 2-175 limits assumed): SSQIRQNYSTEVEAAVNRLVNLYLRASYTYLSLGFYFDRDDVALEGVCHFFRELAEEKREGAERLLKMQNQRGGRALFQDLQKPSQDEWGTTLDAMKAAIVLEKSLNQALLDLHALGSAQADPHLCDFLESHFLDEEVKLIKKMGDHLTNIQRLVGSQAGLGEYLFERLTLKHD
#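 Horse-spleen apoferritin (10 uM) in 50% saturated 1-aminoanthracene in PBS was incubated 10 min at room temperature with compound. Fluorescence (ex 380, em 535 nm) was normalized to free and bound 1-AMA, with concentration-response fitted by a four-parameter Hill equation.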
# ClpP mod: qHTS Assay for Activators of ClpP; Potency, µM (top dose mostly 57.5 µM), for inactives: at the highest dose activity change, negative = active; purified B. subtilis ClpP, FRET peptide cleavage, 20 min; 340,000 compounds, 1.9% hits; active = well fitted falling curve with a large enough effect; inconclusive = small, poorly fitted or top-dose-only effect; inactive = no such curve, though single readings can be large or run the other way; note: potency is the fitted concentration of half-maximal effect; the source files actives as falling curves though it sought activators and does not explain the sign; nearly all actives have a fitted effect of over 65% in size
#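 ClpP 10 microg/mL final, pH 8 Tris/KCl buffer with BSA, glycerol, Tween-20; compound pinned in; FRET-FV substrate; RT 20 min; Ex320/Em430; ΔFRET vs ADEP 5.8 microM, DMSO, no enzyme.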
# miR-21 act: qHTS Assay for Modulators of miRNAs and/orActivators of miR-21. HeLa miR-21 FLuc reporter, luciferase, 48 h. Potency, µM (highest dose often 38.3 µM), for inactives: top-dose activity change, positive = activation, hits mostly activators. 340,000 tested, under 10 active. AID 2288, 2010;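 note: % of control where 0% means no effect; miR-21 action dims this reporter so a rising signal means less miR-21 action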
#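 Compounds were titrated across several concentrations (up to approximately 40 uM) and incubated 48 hours with HeLa miR-21-FLuc reporter cells (miR-21 target sequence downstream of FLuc, endogenous miR-21). Readout was firefly luciferase luminescence after lytic detection reagent.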
# rTrxR1 inhibitor: qHTS Assay for Inhibitors of Mammalian Selenoprotein Thioredoxin Reductase 1 (TrxR1): qHTS; Thioredoxin reductase 1, cytoplasmic (Rattus norvegicus), O89049; recombinant rTrxR1, NADPH fluorescence consumption, selenite substrate; Potency, µM (doses to about 114 µM), without a hit: top-dose activity change, negative = inhibition, hits mostly inhibitors; 390,000 compounds, 1% hits; AID 588453, 2011; note: potency is the fitted concentration of half-maximal effect; % is set by controls: 0 for no effect and ±100 for the full control effect; nearly all actives have a fitted effect of over 65% in size
#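 Rat TrxR1 (90 nM in the dispensed reagent) was pre-reduced with 400 uM NADPH for 5 min at room temperature, then incubated with compound for 15 min. After 400 uM selenite was added, NADPH fluorescence (Ex 340/Em 450 nm) was followed for 8 min.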
# * hit, by the source's call; i = inactive; ? = inconclusive; . = no result shown; ! = a repeat was not active; [ ] = dose if it differs, or a comment. Most compounds without a hit are left out; they make up all but 2.5% or so of the library. Unless noted, calls come from the whole dose curve; as a rule, active = well fitted curve in the direction sought with a large enough effect; inconclusive = small, poorly fitted or top-dose-only effect, or another doubt; inactive = no such curve, though single readings can be large; an effect the other way counts as inactive or inconclusive.
SMILES,TrxR1 substrate,Anesthetic bind,ClpP mod,miR-21 act,rTrxR1 inhibitor
CCOc1ccc(C(=O)N2CCCCCC2)cc1,6.8%[57.1 µM],-11.7%,-1.4%,-19.5%,13.1%[57.1 µM]
NS(=O)(=O)c1ccc(CCNC(=O)C2CCCN2C(=O)OCc2ccccc2)cc1 (configuration not stated),13.6%[57.1 µM],-1.3%,31.6µM*,-1.0%,15.0%[57.1 µM]
CCn1cc(C(=O)O)c(=O)c2cc(OC)ccc21,9.1%,-18.1%,31.6µM*,2.6%,1.9%
O=C(Nc1ccccc1Cl)N1CCN(c2ccccn2)CC1,18.9%,-1.7%,22.4µM*,-20.9%,11.2%
C[N+](C)(C)CCC(=O)N1C/C(=C/c2ccccc2)C(=O)/C(=C\c2ccccc2)C1,3.5%[11.4 µM],.,1.6%,.,-73.3%[57.1 µM]
NC(N)=NS(=O)(=O)c1ccc(NC(=S)NC(=O)/C=C/c2ccccc2)cc1,5.3%,-6.2%,2.1%,0.2%,33.7%
Cc1cccc(NC(=O)c2cc(NC(=O)c3ccco3)ccc2N2CCCCC2)c1,88.1%,4.5%,17.8µM*,-8.4%,25.2%
CCOC(=O)c1c(Nc2ccc(O)cc2)nnc(-c2ccccc2)c1-c1ccccc1,0.0%,?,2.4%,4.0%,-6.2%
Cc1sc(NC(=O)c2ccco2)c(C(c2cccnc2)N2CCCC2)c1C (configuration not stated),-1.6%,-5.8%,-3.3%,-12.6%,7.94µM*
O=C(Nc1cc(Cl)ccc1N1CCOCC1)c1ccco1,-14.2%,-7.3%,-2.6%,4.0%,-18.2%
Nc1c(C(=O)Nc2ccccc2)sc2nc(-c3ccco3)ccc12,15.2%,3.8%,15.8µM*,-21.2%,3.98µM*
CCOc1ccc(NC(=O)CCC(=O)O)cc1,8.9%,-14.0%,0.1%,-0.4%,27.9%
O=C1ON=C(c2ccccc2)/C1=C/c1ccc(O)cc1,-1.2%,-6.7%,-0.3%,-12.9%,14.1µM*
CCCCNC(=O)Nc1nnc(-c2ccc(OCC)cc2)o1,-4.3%,-11.3%,25.1µM*,-9.7%,-8.2%
CCOc1cc(S(=O)(=O)NCCc2cccc(C)c2)c(OCC)cc1-n1cnnn1,48.0%,6.3%,31.6µM*,1.4%,-12.4%
O=C1ON=C(c2ccccc2)/C1=C/c1ccccc1,10.8%,-13.3%,1.0%,-3.4%,4.47µM*
CC1=NN(c2ccc(N)cc2)C(=O)C1,-10.5%,-22.3%,-0.2%,3.2%,28.2µM*
CC(=O)c1ccc(NC(=O)CCc2c(C)nc3c(c(C)nn3-c3ccc(C)cc3)c2C)cc1,-1.5%,0.2%,14.1µM*,-44.0%,3.8%
Cc1ccc(Cl)cc1NC(=O)CCCN1C(=O)CCn2nc(-c3cn(C)c4ccccc34)cc21,-1.6%[57.1 µM],-17.7%,-18.3%,0.6%,10.6%[57.1 µM]
Cc1ccc(NC(=O)CN2C(=O)c3cccnc3Sc3ccccc32)cc1C,8.1%[57.1 µM],?,-22.0%,-48.6%,14.1%[57.1 µM]
c1ccc(-c2ccc3ccccc3n2)cc1,-2.9%[57.1 µM],.,0.0%,.,-0.1%[57.1 µM]
CCOc1ccccc1-c1noc(CCCC(=O)Nc2cccc(C(F)(F)F)c2)n1,-8.7%,4.9%,-2.0%,12.8%,23.2%
Cc1ccc(S(=O)(=O)c2nnn3c2nc(NCc2cccs2)c2sccc23)cc1C,25.0%,-15.9%,-14.4%,-26.3%,36.7%
O=S(=O)(c1cccc(Cl)c1)c1nnn2c1nc(NC1CCCC1)c1sccc12,2.1%,-19.2%,-5.7%,-22.4%,2.3%
CCCCCC1CC1C(=O)N/N=C/c1ccc(N(C)C)cc1 (configuration not stated),16.2%,?,35.5µM*,-6.8%,-13.9%
SMILES,TrxR1 substrate,Anesthetic bind,ClpP mod,miR-21 act,rTrxR1 inhibitor
CCCCc1cc(=O)oc2c(CN3CCN(C)CC3)c(O)ccc12,i,177.0%,3.5%,-0.2%,?
C[C@@H]1CC[C@H]2C(=O)O[C@H](CN=[N+]=[N-])CN2[C@@H]1c1ccc(Br)cc1,.,-1.1%[15.3 µM],.,.,.
Cc1ccc(CNc2cc(C)nc3nc(-c4cccc(C)c4)nn23)cc1,-1.4%[57.1 µM],73.5%,-3.3%,15.2%,0.3%[57.1 µM]
N#Cc1ccccc1NC(=S)NC(=O)c1cccnc1,10.3%[57.1 µM],-2.0%,0.2%,-6.7%,3.55µM*
Nc1c(C(=O)Nc2ccccc2Br)sc2nc(-c3cccs3)ccc12,-3.7%,62.5%,31.6µM*,-61.7%,2.3%
CCOC(=O)c1cc2c(=O)n3ccccc3nc2n(CCCOC)c1=NC(=O)C(C)(C)C,106.6%[57.1 µM],648.7%,28.2µM*,-1.4%,56.1%[57.1 µM]
O=C(Cn1c(=O)n(Cc2ccc(C(=O)NCc3ccc4c(c3)OCO4)cc2)c(=O)c2ccccc21)Nc1ccccc1F,3.2%,2.5%,4.1%,-4.0%,13.4%
CC(C)[C@H](/C=C/C[Si](C)(C)C)[C@H](C)C(O)/C=C/CCCOC(=O)C(C)(C)C (some centres not stated),-13.8%,-11.3%,.,.,-33.2%
CC(=O)c1c(C)[nH]c(C(=O)COc2ccc3ccc(=O)oc3c2)c1C,55.0%,.,31.6µM*,.,-14.0%
CCCCCC(C(=O)O)C(C)CC(=O)NC1CCCCC1 (configuration not stated),9.7%[57.1 µM],-9.3%,12.6µM*,-4.5%,11.4%[57.1 µM]
CC[C@@]1(c2ccccc2)C(=O)N(C(=O)OC)N1C(=O)OC,2.8%,-5.7%,2.1%,0.0%,1.26µM*
Cc1ccc(-c2cc(C(=O)N3CC(C)CC(C)C3)c3ccccc3n2)o1 (configuration not stated),180.1%[57.1 µM],124.3%,.,-9.8%,?
NC(=O)c1nc(Nc2ccccc2)sc1NC(=O)c1ccccc1Br,-0.1%[57.1 µM],55.5%,0.9%,1.3%,17.8%[57.1 µM]
CCOc1ccc(C(=O)CC(C(=O)O)N2CCCCC2)cc1 (configuration not stated),-10.2%,.,0.8%,.,14.1µM*
CC[C@@]1(c2ccccc2C)C(=O)N(C(=O)OC)N1C(=O)OC,5.6%,-10.9%,0.1%,2.2%,5.62µM*
O=C(Nc1cccc(-c2cn3ccccc3n2)c1)C1CC1,58.6%,3.5%,28.2µM*,-25.2%,11.3%
CCOC(=O)c1cc2c(=O)n3ccccc3nc2n(C(C)C)c1=NC(=O)c1ccncc1,59.5%[57.1 µM],433.9%,28.2µM*,-25.2%,-37.6%
NC(=O)c1sc2nc3c(c(-c4ccco4)c2c1N)CCCC3,4.1%,3.2%,-1.5%,20.2%,9.2%
COC(=O)c1ccc(NC(=O)CCc2c(C)nc3ncnn3c2C)cc1,2.3%,-9.7%,-1.6%,-5.0%,4.9%
COC(=O)c1[nH]c2cccc(OC)c2c1NC(=O)CN1CCOCC1,47.4%,-8.5%,17.8µM*,-6.7%,22.1%
